KDM4E inh: inhibitors of human JMJD2E histone demethylase; JMJD2E catalytic domain, FDH-coupled NADH fluorescence (FDH is formaldehyde dehydrogenase); Potency, µM (highest dose often 57.1 µM), for the others: at the highest dose activity change, negative = inhibition, hits mostly inhibitors; 230,000 compounds, 1.6% hits; active = well fitted inhibition curve with a large enough effect, not every such curve was filed as active; inconclusive = small, poorly fitted or top-dose-only effect, or another doubt; inactive = no such curve, though single readings can be large or run the other way;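 also: potency is read from the fitted curve at half-maximal effect; 0% = wells with enzyme and -100% = buffer wells without enzyme; nearly all actives have a fitted effect of over 50% in size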
Target sequence (B2RXH2 1-337 limits assumed): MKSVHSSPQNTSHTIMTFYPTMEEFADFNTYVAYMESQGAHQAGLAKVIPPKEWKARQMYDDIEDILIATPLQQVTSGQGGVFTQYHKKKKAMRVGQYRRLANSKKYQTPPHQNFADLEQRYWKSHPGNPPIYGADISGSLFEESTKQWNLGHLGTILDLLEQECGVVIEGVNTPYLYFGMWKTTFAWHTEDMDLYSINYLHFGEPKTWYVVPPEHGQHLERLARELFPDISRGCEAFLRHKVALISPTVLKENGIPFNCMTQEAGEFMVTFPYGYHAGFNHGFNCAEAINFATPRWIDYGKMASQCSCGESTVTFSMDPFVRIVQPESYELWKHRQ
Tau FP inhib: inhibitors of human tau fibril formation; P10636; K18 P301L tau heparin fibrillization, Alexa594 FP, 6 h; Potency, µM (top dose mostly 57.7 µM), without a hit: at the highest dose activity, negative = inhibition, usual class: inhibitors; 280,000 compounds, 0.39% hits; AID 1468; also: potency is read from the fitted curve at half-maximal effect; nearly all actives have a fitted effect of over 55% in size
Target sequence (P10636 561-689 P618L limits assumed): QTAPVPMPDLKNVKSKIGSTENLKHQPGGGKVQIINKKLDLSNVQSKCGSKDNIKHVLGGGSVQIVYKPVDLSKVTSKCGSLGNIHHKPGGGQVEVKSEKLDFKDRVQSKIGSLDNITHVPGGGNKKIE
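FP of Alexa 594-tau after heparin (20 uM) induction. Substrate: human K18 P301L, 15 uM unlabeled, 0.24 uM labeled. Buffer 100 mM sodium acetate pH 7. 6 hr, 37 C.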
NPSR antag: neuropeptide S receptor (human) antagonism, cAMP; Potency, µM (titrated, usually from 38.3 µM), inactives show at the highest dose activity change, negative = inhibition, hits mostly inhibitors; CHO-NPSR cells, cAMP TR-FRET, antagonist mode; Q6W5P4; 220,000 compounds, 1% hits; AID 1461; also: potency is read from the fitted curve at half-maximal effect; nearly all actives have a fitted effect of over 50% in size
Tau ThT inhib: inhibitors of human tau fibril formation, thioflavin T binding | 270,000 compounds, 2.1% hits | Potency, µM (titrated, usually from 57.4 µM), inactives show at the top dose activity, negative = inhibition, most hits filed as inhibitors | recombinant tau K18 P301L, heparin-induced fibrillization, ThT fluorescence | P10636; also: potency is read from the fitted curve at half-maximal effect; nearly all actives have a fitted effect of over 55% in size
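Aggregation was driven by heparin (20 uM final) acting on recombinant tau […] bearing P301L in 100 mM sodium acetate pH 7; fibrils were detected with Thioflavin T.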
Tau fluor cs: counter-screen for tau fibril formation inhibitors | tau K18 P301L (four-repeat tau fragment) Alexa594 fluorescence, heparin fibrillization | Potency, µM (series often up to 57.7 µM), for inactives: top-dose activity change, negative = decrease | 280,000 compounds, 0.93% hits | AID 1463; also: potency is read from the fitted curve at half-maximal effect; nearly all actives have a fitted effect of over 55% in size
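Human K18 P301L tau (15 uM unlabeled plus 0.24 uM Alexa 594-labeled, final) in 100 mM sodium acetate pH 7 was mixed with compound and 20 uM heparin and incubated 6 hr at 37 C.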
PNC inhibitor: inhibitors of perinucleolar compartment assembly; 140,000 compounds, 3.1% hits; activity change (PNC), negative = inhibition, % at 10 µM; PC3M PTB-GFP, PNC prevalence imaging, 16 h; stronger effect = lower value;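 active = readout at or below -70, meaning at least 70% loss of cells showing the perinucleolar compartment, a nuclear body marking cancer cells; inconclusive = readout between -30 and a set limit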;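 also: plate controls were DMSO wells for no effect and camptothecin positive control wells for full effect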
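Read-out is percentage of cells bearing a perinucleolar compartment, from automated 20x imaging of fixed, Hoechst-stained PC3M PTB-GFP cells. Cells were seeded 4 h, then exposed 16 h to compound (23 nl of library stock) in duplicate plates.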
* marks the source's active call; other numbers are inactive results; ? = inconclusive; . = no result shown; [ ] = dose if it differs, or a comment. An excerpt weighted towards active compounds, which were near 5.1% of everything screened. Unless noted, calls follow the shape of the dose curve; as a rule, active = well fitted curve in the direction sought with a large enough effect; inconclusive = small, poorly fitted or top-dose-only effect, or another doubt; inactive = no such curve, though single readings can be large; an effect the other way counts as inactive or inconclusive. Unless noted, % is scaled to controls: 0 for no effect and ±100 for the full control effect.

SMILES	KDM4E inh	Tau FP inhib	NPSR antag	Tau ThT inhib	Tau fluor cs	PNC inhibitor
O=C(c1cnc(N2CCCCC2)c2ccccc12)N1CCN(c2ccccc2F)CC1	.	0%	.	-9%	-5%	.
O=C(Nc1ccc(N2CCN(C(=O)c3ccc(Cl)cc3)CC2)cc1)c1ccc(Br)o1	0%	14%	-10%[46.1 µM]	?	?	?
COc1cccc(NC(=O)/C=C/c2ccc([N+](=O)[O-])cc2)c1	-13%	3%	-5%	.	-45%	.
Cc1nc(NC(=O)CC(C)C)sc1-c1csc(Nc2ccc(Cl)cc2)n1	-27%	6%	-25%[46.1 µM]	?	11µM*[quencher]	50
CCc1nnc2c3ccccc3nc(Nc3ccc(C(C)=O)cc3)n12	.	-5%	.	-14%	-13%	.
CN(C)c1ccc(-c2nc(Nc3ccncc3)c3ccccc3n2)cc1	?	?	.	7.1µM*	7.1µM*[quencher]	.
Cc1ccc(C(=O)Nc2ccc(-n3c(C)nc4ccccc4c3=O)cc2)cc1[N+](=O)[O-]	.	5%	.	?	?	.
CCc1cccc(NS(=O)(=O)c2ccc3c(c2)N(CC(=O)OC)C(=O)CS3)c1	.	-5%	.	2%	-16%	.
COc1cc([C@@H]2Nc3c(F)cccc3[C@@H]3C=CC[C@@H]32)cc(Br)c1OC	.	-2%	.	-9%	-16%	.
C=C(COC)C1=CCC(C(=O)OC)(C(=O)OC)[C@@H](C[N+](=O)[O-])c2ccccc21	-7%	-10%	.	-7%	-13%	.
CC(=O)c1cccc(NC(=O)Nc2sc3nc4n(c(=O)c3c2C)CCC(C)CC4)c1 (centres undefined)	.	?	.	?	11µM*[quencher]	.
O=C(NN=C1CCN(Cc2ccccc2)CC1)c1cc2ccccc2cc1O	28µM*	1%	1%	13µM*	?	?
CCN(CC)S(=O)(=O)c1ccc2c(c1)c(=O)c(C(=O)N(C)Cc1ccccc1)cn2C	.	-4%	.	0%	-3%	.
COc1cc2nc(NC(=O)c3ccc(S(=O)(=O)N4CCCC4)cc3)sc2cc1OC	.	-6%	.	0%	-14%	.
O=C(Nc1ccc(SC(F)F)cc1)C12CCC(CC1)C2	1%	-12%	14%	-6%	-14%	-113*
COc1ccc(-n2c(-c3ccc(Br)cc3)c[n+]3c2CCc2ccccc2-3)cc1	?	-2%	15%	-17%	0%	-134*
CNc1nc(N/N=C/c2cc3c(cc2[N+](=O)[O-])OCO3)nc(Nc2ccccc2)n1	2%	7%	-15%	7.1µM*	-30%	.
CCc1cccc(C)c1NC(=O)CSc1nc(-c2ccccc2F)nc2nc[nH]c12	?	?	-60%	2%	2%	30
CCCCCCCn1c(=N)n(CC(O)c2ccco2)c2ccccc21 (centres undefined)	4%	-1%	31%	-2%	-10%	.
Fc1ccccc1-c1ccc(/C=N/Nc2nc3ccccc3[nH]2)o1	?	9%	-30%	6.3µM*	14µM*[quencher]	32
c1ccc(-c2cn3c(n2)-c2ccccc2C3)cc1	3.2µM*	4%	5%	?	-9%	43
CN1C(=O)/C(=C2\SC(N)=NC2=O)c2ccccc21	3%	3%	-14%[46.1 µM]	?	-25%	-21
COc1ccc(-c2cc3nc(C)c(CCC(=O)Nc4cccc(C(F)(F)F)c4)c(C)n3n2)c(OC)c1	.	-12%	.	-8%	-19%	.
Cc1cc(SC(C)C(=O)Nc2ncc(Cl)cc2Cl)nc2ccccc12 (centres undefined)	-4%	-7%	-32%	-8%	4%	-92*
CCOC(=O)C(C)NC(=O)C1CCN(c2ncnc3c2nc2n3CCCCC2)CC1 (centres undefined)	.	3%	.	4%	3%	.
NS(=O)(=O)c1ccc(NN=C2CCN(Cc3ccccc3)CC2)c([N+](=O)[O-])c1	2%	12%	-20%	25µM*	-27%	.
O=C(/C(N=Nc1cccc(C(F)(F)F)c1)=C(/O)c1cccs1)C(F)(F)F	0%	-10%	?	?	?	.
O=c1[nH][nH]c(-c2ccccc2O)c1C(C[N+](=O)[O-])c1cccc(Cl)c1 (centres undefined)	-1%	-14%	-15%	25µM*	?	13
O=C(Nc1ccccc1)Nc1ccccc1NS(=O)(=O)c1cccs1	9%	-5%	7%	-1%	-19%	-13

Screening results from PubChem.
